These results are taken from publication PMC10668032, “Altered binding affinity of SIX1-Q177R correlates with enhanced WNT5A and WNT pathway effector expression in Wilms tumor”.

Over roughly 33,000 sequences, “e-score” has its median near -0.05; the highest 2% begin near 0.38. What follows is part of a selection rich in the highest values, with near analogues and random picks from the rest.

The target in this assay is T1, SIX1-Q177R homeodomain (human, UniProt Q15475 108-198, Q177R).
T1 sequence: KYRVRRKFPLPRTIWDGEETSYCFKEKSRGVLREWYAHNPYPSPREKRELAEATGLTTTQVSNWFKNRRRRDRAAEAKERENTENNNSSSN
Briefly: universal protein binding microarray; Universal all-10-mer PBM (8x60K, AMADID 030236), 300 nM GST-tagged protein, Alexa Fluor 488 anti-GST; buffer, salt, pH and temperature not stated (as in Berger); high values mean tight binding. The conditions noted are these: protein: ivt; tags: N-terminal GST; dsDNA, one strand shown. Summed up:
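Homeodomains carrying a GST tag were produced by in vitro transcription/translation, then quantified by anti-GST western blot against a recombinant GST standard curve. Duplicate applications at 300 nM final concentration were made to universal 'all 10-mer' protein binding microarrays in 8×60K format. The Universal PBM Analysis Suite was used to express binding as 8-mer E-scores.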
As to AGTAGGTG, the binding signal came out at 0.279 ± 0.025 E-score.

Take GGGTGTGA: the binding signal came to 0.429 ± 0.0152 E-score.

With AGTGTATC, the binding signal was determined as 0.399 ± 0.0163 E-score.

As for CACCGGTG, the binding signal turned out to be 0.418 ± 0.0109 E-score.

As for GGAGTTAA, the binding signal amounted to 0.266 ± 0.0274 E-score.

On to AGTGTTCG, for which the binding signal was 0.369 ± 0.0134 E-score.

In the case of CACGAGTG, the binding signal worked out at 0.317 ± 0.0328 E-score.

As for GTGTCTAA, the binding signal stood at 0.394 ± 0.0134 E-score.

Consider CTTACACC, for which the binding signal stood at 0.478 ± 0.00815 E-score.

As for AGGGGTCC, the binding signal was determined as 0.178 ± 0.00987 E-score.

Regarding CCCGGCCC, the binding signal came to 0.167 ± 0.00402 E-score.

For the sequence ATCCCCAC, the binding signal is 0.211 ± 0.0453 E-score.

With AAGACACC, the binding signal worked out at 0.4713 ± 0.00312 E-score.

For the sequence AGTGTCTC, the binding signal is 0.329 ± 0.00361 E-score.

As to AAGCACCG, the binding signal was determined as 0.175 ± 0.0203 E-score.

As for TCCCCTAA, the binding signal came out at 0.172 ± 0.0106 E-score.

Take GTCAACAC: the binding signal turned out to be 0.38 ± 0.00874 E-score.

For CATGTACA, the binding signal was found to be 0.167 ± 0.0144 E-score.

CGTACACC: the binding signal stood at 0.483 ± 0.00107 E-score.

For AGGACACG, the binding signal amounted to 0.349 ± 0.0239 E-score.

For ACACGCAA, the binding signal turned out to be 0.3952 ± 0.00317 E-score.

For ACTACTCC, the binding signal is 0.163 ± 0.045 E-score.

In the case of ACTCCCGA, the binding signal came to 0.172 ± 0.0235 E-score.

As to CTCGTACA, the binding signal was found to be 0.17 ± 0.0125 E-score.

As for CGGGTGGC, the binding signal came out at 0.178 ± 0.0577 E-score.

On to CACTGTGA, for which the binding signal came out at 0.177 ± 0.00305 E-score.

For the sequence GCTGAACA, the binding signal amounted to 0.169 ± 0.0308 E-score.

For ATGGAGAC, the binding signal came out at 0.174 ± 0.0638 E-score.

In the case of ATCCCCCA, the binding signal is 0.24 ± 0.0099 E-score.

As to CACACTAC, the binding signal came out at 0.2973 ± 0.00215 E-score.

Turning to GCTAACCC, the binding signal was 0.186 ± 0.00969 E-score.

Turning to TACTAACA, the binding signal is 0.185 ± 0.0552 E-score.

GACCCGAC: the binding signal was determined as 0.193 ± 0.052 E-score.

Take AACACAGT: the binding signal was 0.158 ± 0.0584 E-score.

With CGAACCCC, the binding signal was 0.238 ± 0.0417 E-score.

On to CACCTAGC, for which the binding signal stood at 0.168 ± 0.00559 E-score.

With GTGTTCTA, the binding signal worked out at 0.392 ± 0.00814 E-score.

On to TGTGTGAA, for which the binding signal was determined as 0.187 ± 0.0245 E-score.

CACCCTGG: the binding signal was 0.315 ± 0.016 E-score.

Take ACCACACC: the binding signal was 0.407 ± 0.0186 E-score.

For AACCAGTG, the binding signal was determined as 0.183 ± 0.00569 E-score.

Turning to ACGTGTCT, the binding signal came to 0.337 ± 0.00126 E-score.

Turning to CCCGCGTC, the binding signal was found to be 0.193 ± 0.0507 E-score.

On to CCCCCACA, for which the binding signal came to 0.262 ± 0.0205 E-score.

In the case of AATGGTAT, the binding signal amounted to 0.227 ± 0.00525 E-score.

In the case of CCAAGCCC, the binding signal was 0.155 ± 0.0141 E-score.

Take ATACACGA: the binding signal came out at 0.38 ± 0.00658 E-score.

Turning to CTACACCC, the binding signal came out at 0.4824 ± 0.00332 E-score.

With AGCACCAA, the binding signal is 0.196 ± 0.00899 E-score.

Take ACCGAATA: the binding signal came to 0.155 ± 0.00809 E-score.

For AATGACTC, the binding signal came to 0.245 ± 0.00746 E-score.

As for AGTAGGGG, the binding signal came out at 0.196 ± 0.0406 E-score.

Regarding CCGGATCC, the binding signal came to 0.249 ± 0.0202 E-score.

As for ACCCATCG, the binding signal was 0.179 ± 0.0324 E-score.

As for GTTACACA, the binding signal turned out to be 0.267 ± 0.0166 E-score.

As for TGTAAGAA, the binding signal was 0.294 ± 0.0277 E-score.

CCCTGTAC: the binding signal was found to be 0.173 ± 0.0309 E-score.

Consider AAGTGTCT, for which the binding signal was 0.346 ± 0.0141 E-score.

With CGCTACAC, the binding signal was found to be 0.4023 ± 0.0021 E-score.

In the case of ACCCTTAG, the binding signal was 0.172 ± 0.00692 E-score.

As for TACACGCA, the binding signal came out at 0.406 ± 0.0157 E-score.

With GGGAACAC, the binding signal came to 0.368 ± 0.0116 E-score.

With AACTACCC, the binding signal was found to be 0.151 ± 0.011 E-score.

In the case of ACGGATCA, the binding signal amounted to 0.172 ± 0.0172 E-score.

For the sequence CTGATACC, the binding signal came out at 0.312 ± 0.00631 E-score.

GACACTGC: the binding signal worked out at 0.4326 ± 0.00138 E-score.

For the sequence ACCTGCCT, the binding signal was 0.198 ± 0.0238 E-score.

For the sequence CATACACA, the binding signal worked out at 0.205 ± 0.0341 E-score.

As for AAGTGTGG, the binding signal worked out at 0.169 ± 0.00659 E-score.

For the sequence CGTGTGCC, the binding signal was determined as 0.168 ± 0.0218 E-score.

CTCAGCAC: the binding signal was found to be 0.185 ± 0.0185 E-score.

Take ACACCGGA: the binding signal turned out to be 0.476 ± 0.00539 E-score.

On to GGCTACGA, for which the binding signal is 0.196 ± 0.00863 E-score.

Consider ACACATAC, for which the binding signal stood at 0.18 ± 0.0765 E-score.

As for CTAGGGTA, the binding signal was 0.236 ± 0.0217 E-score.

As to CAGAACAC, the binding signal came to 0.3812 ± 0.000905 E-score.

Take CACCGGCG: the binding signal was found to be 0.244 ± 0.0186 E-score.

With CGTGAACC, the binding signal was determined as 0.17 ± 0.0126 E-score.

For GGTGCGTA, the binding signal was determined as 0.161 ± 0.0186 E-score.

In the case of TACACATA, the binding signal worked out at 0.209 ± 0.0376 E-score.

Regarding AATTGGTG, the binding signal was 0.221 ± 0.00776 E-score.

For the sequence GGTGTGTA, the binding signal was 0.411 ± 0.0106 E-score.

For the sequence CGCATACA, the binding signal is 0.185 ± 0.00496 E-score.

Turning to CTCCACAC, the binding signal was 0.251 ± 0.0305 E-score.

Take CACTTACC: the binding signal is 0.224 ± 0.032 E-score.

In the case of ACACGGGT, the binding signal turned out to be 0.4532 ± 0.00279 E-score.

Consider CGTAACCC, for which the binding signal was found to be 0.225 ± 0.019 E-score.
